About 50 (2%) of roughly 3,300 compounds were called active. Not all results are given here. Measured potencies and affinities stand elsewhere. Unmarked numbers belong to inactive results.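 How the source made its calls: active means concentration giving half-maximal inhibition at or below 20 micromolar; inactive means half-maximal concentration above 20 micromolar, or not dose tested.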
experiment: cytotoxicity toward Jurkat T cells, primary screen, cell-based, Jurkat E6.1, NIH starter set (AID 364); conditions: Jurkat E6.1 viability, ATP luminescence, 48 h; at 4 µM; active compounds read high;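 further: 100% = cells treated with 4 µM doxorubicin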

In order of falling inhibition:
1. c1ccc2c(c1)[nH]c1c(N3CCSCC3)ncnc12  29.6%
2. Fc1ccc2[nH]c3c(N4CCN(c5ccccc5)CC4)ncnc3c2c1  28.7%
3. c1ccc(CN2CCN(c3ncnc4c3[nH]c3ccccc34)CC2)cc1  28.5%
4. COc1cccc(N2CCN(c3ncnc4c3[nH]c3ccccc34)CC2C)c1 (centres undefined)  22.3%
5. Cc1ccc2[nH]c3c(N4CCN(Cc5ccc6c(c5)OCO6)CC4)ncnc3c2c1  18.7%
6. Clc1ccc(-n2ncc3c(NCc4cccs4)ncnc32)cc1  18.1%
7. NC(=O)c1cc(-c2ccccc2)nc(Oc2ccccc2)n1  16.2%
8. CC1(C2(O)CC(c3ccccc3)ON2)CCCCC1 (centres undefined)  13.9%
9. N#CC1=C(SCc2ccccc2)NC2=C(C(=O)CCC2)C1c1ccc2c(c1)OCO2 (centres undefined)  13.1%
10. OCCNc1ncnc2c1c(-c1ccccc1)c(-c1ccccc1)n2Cc1ccco1  11.5%
11. NS(=O)(=O)c1ccc(-c2ccc(C=NC3CCS(=O)(=O)C3)o2)cc1 (centres undefined)  10.2%
12. Cc1nc(NS(=O)(=O)c2ccccc2)sc1NC(=O)OCCN(C)C  9.6%
13. CCOC(=O)CC(=O)CSc1nc(N)c(C#N)c(-c2ccc(Cl)cc2)c1C#N  9.6%
14. CC(C)c1nc(NCC2CCCO2)c(C#N)c2c1COC(C)(C)C2 (centres undefined)  9.3%
15. COc1ccc(Nc2oc(-c3cccs3)nc2C#N)cc1  9.1%
16. COCCOC(=O)C1=C(C)NC(SCC(=O)NC(C)(C)C)=C(C#N)C1c1ccco1 (centres undefined)  9.1%
17. C=C(C)CSC1=C(C#N)C(c2ccsc2)CC(=O)N1 (centres undefined)  8.6%
18. Nc1nnnn1/N=C/c1ccco1  8%
19. CC1CN(C2CCN(S(=O)(=O)c3ccccc3)CC2)CC(C)O1 (centres undefined)  7.8%
20. Cc1cc(-c2cc(-c3ccc(Cl)cc3)nc(N)c2C#N)co1  7.7%
21. O=C1CCCN1c1ccc(S(=O)(=O)NCc2ccco2)cc1  7.4%
22. O=C(c1coc(=O)c(Br)c1)N1CCOCC1  7.3%
23. COc1cccc(C2C(C#N)=C(N)Oc3cc(C)[nH]c(=O)c32)c1OC (centres undefined)  7.3%
24. CN(Cc1ccccc1)c1ncnc2ccc(Br)cc12  7.2%
25. CCn1cc(C(=O)NCc2ccco2)c(=O)c2cc(F)c(N3CCN(C(=O)c4ccco4)CC3)cc21  7.2%
26. CCOC(=O)C1=C(N)c2ccccc2CC1C(C)C (centres undefined)  7%
27. CC(=O)c1c(OCC(=O)O)ccc2c(C)cc(=O)oc12  6.9%
28. CCCCOC(=O)Nc1ccc(S(=O)(=O)Nc2nc(C)cc(C)n2)cc1  6.7%
29. Cc1ccc(NC(=O)CSC2=C(C#N)C(c3ccco3)C3=C(CCCC3=O)N2)cc1 (centres undefined)  6.6%
30. CC(C)Oc1ccc(/C(O)=C2/C(=O)C(=O)N(CCN(C)C)C2c2ccco2)cc1 (centres undefined)  5.7%
31. Clc1ccc(-n2ncc3c(NCc4ccccn4)ncnc32)cc1  5.5%
32. COc1ccc(-c2cc3nc4n(c(=O)c3s2)CCOC4)cc1  4.7%
33. CN1CCN(c2c3c(c(C#N)c4nc5ccccc5n24)CCCC3)CC1  4.7%
34. COCCCn1c(C)nc2c(c1=O)c1nc3ccccc3nc1n2CCc1ccccc1  4.1%
35. CCCCCOC(=O)Cc1c(C)nc(-c2ccccc2)[nH]c1=O  3.9%
36. OCCOCCNc1ncnc2c1cnn2-c1ccc(Cl)cc1  3.8%
37. CCc1ccc(NC(=O)CSC2=C(C#N)C(c3ccco3)C3=C(CCCC3=O)N2)cc1 (centres undefined)  3.5%
38. CCOc1cc(CN2CCOCC2)cc(C(C)=O)c1  3.2%
39. COCCNc1oc(-c2ccc(Cl)cc2)nc1C#N  2.9%
40. Cn1c(Cn2cnc3ccccc32)nc2ccccc21  2.8%
41. c1ccc(N2CCN(c3nc(NCc4ccco4)c4ccccc4n3)CC2)cc1  2.5%
42. CCCOc1cccc(C2/C(=C(/O)c3ccccc3)C(=O)C(=O)N2CCN(C)C)c1 (centres undefined)  2.5%
43. CCc1nc(N2CCCC2)c(C#N)c2c1CCCC2  2.4%
44. Cc1cc(C)n(C(=O)CNC(=O)c2cccs2)n1  2.3%
45. O=C(C1CCCCC1)N1CCCn2c1nc1ccccc12  1.8%
46. CN1C2C=C3C(C#N)=C(N)C(C#N)(C#N)[C@@H](c4ccc(Cl)cc4)[C@@H]3C1CC2 (some centres undefined)  1.6%
47. CCN(CC)CCCn1c(C)cc2c(c1=O)C(c1ccc(OC)c(OC)c1OC)C(C#N)=C(N)O2 (centres undefined)  1.4%
48. O=c1[nH]c2sc3c(c2c(=O)n1Cc1ccccc1)CCC3  1.3%
49. CCCOc1cccc(CN2CCCCC2c2cccnc2)c1 (centres undefined)  0.8%
50. Cc1cc(NC(CC(C)C)C(=O)O)nc(Cc2ccccc2)n1 (centres undefined)  0.4%
51. CCCCOC(=O)CCc1nc2ccccc2[nH]1  0.2%
52. Cc1cn([C@H]2C[C@H](N=[N+]=[N-])[C@@H](CO)O2)c(=O)[nH]c1=O  0.1%
53. CN(C)CCCN1C(=O)C(O)=C(C(=O)c2cc3ccccc3o2)C1c1ccccc1 (centres undefined)  0%
54. COc1ccc(N2CC(=O)N(c3ccc(OC)c(OC)c3)CC2=O)cc1OC  -0.2%
55. C(=N\n1cnnc1)/c1ccccn1  -0.2%
56. Cn1cc(C(=O)NCN2CCCCC2)c2ccccc21  -0.4%
57. COc1ccc2[nH]c3c(N4CCN(Cc5ccc6c(c5)OCO6)CC4)ncnc3c2c1  -0.5%
58. CC(C(=O)N1CCOCC1)N1C(=O)c2ccccc2C1=O (centres undefined)  -0.7%
59. Cn1c(N)c(C#N)c(C#N)c1-c1ccccc1  -0.9%
60. Cc1cc(=O)oc(C)c1C(=O)N1CCN(C)CC1  -1%
61. CCOc1ccc2nc(SCC(=O)Nc3ncccn3)[nH]c2c1  -1.3%
62. Nc1ccc2oc3ncccc3c(=O)c2c1  -1.7%
63. COc1cccc(-c2nc(N3CCCCC3C)c3ccccc3n2)c1O (centres undefined)  -2%
64. COc1ccc(C(O)C(CN2CCOCC2)c2ccccc2)cc1 (centres undefined)  -2.1%
65. CCN(CC)C(=O)CSC1=C(C#N)C(c2ccco2)C(C(=O)OCCOC)=C(C)N1 (centres undefined)  -2.1%
66. CCCCc1ccc(NC(=O)CSC2=C(C#N)C(c3ccco3)C3=C(CCCC3=O)N2)cc1 (centres undefined)  -2.5%
67. COc1cc(C2C(C#N)=C(N)Oc3cc(C)n(CCN4CCOCC4)c(=O)c32)cc(OC)c1OC (centres undefined)  -2.9%
68. CCCNc1ncnc2c1cnn2-c1ccc(OC)cc1  -3.3%
69. CCc1ccccc1NC(=O)CSC1=C(C#N)C(c2ccc(O)c(OC)c2)C2=C(CCCC2=O)N1 (centres undefined)  -3.3%
70. CCCCNC1=C(Br)C(=O)CC(C)(C)C1  -3.7%
71. O=C1C2CC=C(Cl)CC2C(=O)N1CNc1ccccn1 (centres undefined)  -4.2%
72. O=c1c(C=NCCCn2ccnc2)c(-c2ccccc2)[nH]n1-c1nc2ccccc2s1  -4.4%
73. Cc1cc(CCC(=O)O)c(C)cc1CCC(=O)O  -4.4%
74. COc1ccc(C(=O)CCN2CCCCCC2)cc1  -4.7%
75. CCC(NC(=O)Nc1nccs1)(C(F)(F)F)C(F)(F)F  -5%
76. c1ccc(OCc2nn3c(-c4cccnc4)nnc3s2)cc1  -5.4%
77. CCN(CC)CCCN1C(=O)C(=O)/C(=C(/O)c2ccc(C)cc2)C1c1ccccn1 (centres undefined)  -5.6%
78. N#CCCSCc1ccc(OCC(=O)O)cc1  -5.7%
79. O=C(O)CCc1nn2cc(-c3ccccc3)nc2[nH]c1=O  -5.8%
80. Oc1ccccc1-c1nc(NCc2ccco2)c2ccccc2n1  -6.1%
81. CNC(=O)C1CC(=O)N(Cc2ccccc2)C(=Nc2ccc(OC)cc2)S1 (centres undefined)  -6.1%
82. CC(NC(=O)Nc1nccs1)(C(F)(F)F)C(F)(F)F  -6.2%
83. Cc1cn([C@H]2C=C[C@@H](CO)O2)c(=O)[nH]c1=O  -6.6%
84. COc1ccccc1NC(=O)C1=C(C)NC(SCC(=O)c2ccc(C)cc2)=C(C#N)C1c1ccco1 (centres undefined)  -6.6%
85. O=C(NCC(F)(F)F)Nc1nnc(C(F)(F)F)s1  -6.7%
86. COc1cc(NC(=O)NC(C)(C(F)(F)F)C(F)(F)F)cc(OC)c1OC  -6.8%
87. CCCCCCSC1=C(C#N)C(c2ccccc2)CC(=O)N1 (centres undefined)  -7%
88. CC(C)Oc1ccc(/C(O)=C2/C(=O)C(=O)N(CCN3CCOCC3)C2c2ccccc2)cc1 (centres undefined)  -8.3%
89. COc1ccc(C2=CC(c3cccc(OC)c3)n3nnnc3N2)cc1 (centres undefined)  -8.6%
90. Cc1nc(SC2C=CS(=O)(=O)C2)n[nH]1 (centres undefined)  -8.6%
91. O=C(NCc1cccnc1)NC(C(F)(F)F)C(F)(F)F  -8.9%
92. COC(=O)C1=C(N)Oc2cc(C)oc(=O)c2C1c1ccncc1 (centres undefined)  -9.1%
93. CC1CCCCN1C(=O)C12CCC(C)(/C(=N/O)C1)C2(C)C (centres undefined)  -9.3%
94. COc1cccc(C2=CC(c3ccc(N(C)C)cc3)n3nnnc3N2)c1 (centres undefined)  -9.6%
95. CCOc1ccc(CC2CC(=O)NC2=O)cc1 (centres undefined)  -9.7%
96. CCOc1cccc(C2C(C#N)=C(N)Oc3cc(C)oc(=O)c32)c1OCC (centres undefined)  -9.9%
97. CCOC(=O)C1Cc2c([nH]c3ccccc23)C(C)N1 (centres undefined)  -10.3%
98. CCSc1nnc(NC(=O)NC(CC)(C(F)(F)F)C(F)(F)F)s1  -11.5%
99. Cc1cc(C)n(CC(=O)c2ccccc2)c(=O)c1C#N  -17.6%

Reference: PubChem BioAssay AID364 (The Scripps Research Institute Molecular Screening Center, 2006)
